GPR151 ag – activators of human GPR151. Q8TDV0. PathHunter beta-arrestin GPR151 cells, luminescence. activation, % at 11.2 µM. 650,000 tested, 1% active. AID 1508602; in the data active = activation above about 4.9%;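 note: 0% = median of compound wells and 100% = cells with positive control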
Target sequence (Q8TDV0 whole entry, looked up): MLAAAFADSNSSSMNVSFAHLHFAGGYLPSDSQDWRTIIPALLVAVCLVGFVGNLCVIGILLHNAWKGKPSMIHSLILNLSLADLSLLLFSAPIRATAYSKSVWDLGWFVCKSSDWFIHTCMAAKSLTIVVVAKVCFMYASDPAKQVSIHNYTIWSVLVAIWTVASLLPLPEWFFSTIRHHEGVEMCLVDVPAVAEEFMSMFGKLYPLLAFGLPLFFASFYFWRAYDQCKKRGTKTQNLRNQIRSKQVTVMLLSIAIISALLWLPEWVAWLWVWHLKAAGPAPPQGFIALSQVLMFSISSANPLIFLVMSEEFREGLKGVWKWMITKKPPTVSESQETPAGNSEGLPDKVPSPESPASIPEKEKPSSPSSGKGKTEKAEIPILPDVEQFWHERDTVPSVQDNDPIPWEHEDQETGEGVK
FBW7 activator – human FBW7 E3 ligase activation, primary screen. AID 1259310. 650,000 tested, 0.13% active. Q969H0. normalized activity (activation), % at 26.1 µM. AlphaScreen FBW7–phospho-cyclin E peptide binding, activator screen; in the data active = normalized activity above about 1.9%;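 note: purified mutant Fbw7 with reduced substrate affinity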
MITF inh – inhibitors of human MITF | AID 1259374 | AlphaScreen MITF homodimerization, bead proximity signal | inhibition, % at 2.6 µM | 650,000 tested, 0.91% active | O75030; in the data active = inhibition above about 50%;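 note: 0% = vehicle wells with protein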
TEAD-YAP inh – TEAD-YAP interaction inhibition | HEK-TIYL cells, TEAD-Gal4/YAP UAS-luciferase luminescence | inhibition, % at 9.12 µM | 640,000 tested, 1.4% active | AID 1259422; in the data active = inhibition above about 32%;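 note: 0% = median of test compound wells and 100% = reference inhibitor wells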
GPR151 confirm – human GPR151 activation, confirmation screen. shares compounds with GPR151 ag. GPR151 PathHunter beta-arrestin cells, luminescence, 90 min; % of EA-reagent control over plate median. activation, % at 11.2 µM. 6,700 tested, under 10 active;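 active = mean percent activation across replicates above the confirmation screen cutoff of 4.91%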
GPR119 ag – GPR119 activation, counter-screen for GPR151 activators; shares compounds with GPR151 ag; GPR119 PathHunter beta-arrestin cells, luminescence, 90 min; 0 = compound-well median, 100 = enzyme-acceptor control; activation, % at 11.2 µM; 6,700 tested, 0.3% active; AID 1508611;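 active = mean percent activation in the counterscreen above 29.09%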;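 note: counterscreen on off-target GPR119 to flag nonselective hits from the GPR151 activator screen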
An asterisk follows results filed as active; ! = not confirmed by another sample. Shown are actives, neighbours in structure and some others; about 3.5% of the full set was active somewhere.

How did N#CC1(NCCc2ccccc2)CCCCC1 do in these assays?
GPR151 ag: -1; FBW7 activator: 0; MITF inh: -14; TEAD-YAP inh: -3

Results for CC[n+]1c(/C=C/C=C2\N(C)c3ccccc3C2(C)C)n(-c2ccccc2)c2ccc(C)cc21 ?
GPR151 ag: 11*; FBW7 activator: 0; MITF inh: -8; TEAD-YAP inh: 91*; GPR151 confirm: 3; GPR119 ag: 39*

How did CCN(Cc1ccccc1)C(=O)C(Cl)(Cl)Cl do in these assays?
GPR151 ag: 6.0*; FBW7 activator: 0; MITF inh: 2; TEAD-YAP inh: 5; GPR151 confirm: -1; GPR119 ag: 2

What do the screens show for `O=c1c2cc(Cl)cc(Cl)c2nc(CN2CCOCC2)n1-c1ccccc1F`?
GPR151 ag: 17*; FBW7 activator: 0; MITF inh: 7; TEAD-YAP inh: 6; GPR151 confirm: 0; GPR119 ag: -3

How did CCN1CCN(Cc2cc(OC)c(O)c(OC)c2)CC1 do in these assays?
GPR151 ag: 0; FBW7 activator: 0; MITF inh: 12; TEAD-YAP inh: -5

How did N#Cc1ccc(NC(=O)CSc2n[nH]c(-c3cccs3)n2)cc1Cl do in these assays?
GPR151 ag: 11*; FBW7 activator: 0; MITF inh: -2; TEAD-YAP inh: -3; GPR151 confirm: 0; GPR119 ag: 13

Results for CC[C@@H]1C(=O)OC[C@@H]1Cc1cncn1C ?
GPR151 ag: 9.6*!; FBW7 activator: 0; MITF inh: -7; TEAD-YAP inh: 2; GPR151 confirm: 0; GPR119 ag: -6

What do the screens show for `N#Cc1cc(F)c(N2CCNCC2)cc1Cl`?
GPR151 ag: 0; FBW7 activator: 0; MITF inh: 1; TEAD-YAP inh: 3

What do the screens show for `COc1ccccc1N1CCN(Cc2ccc(F)cc2)CC1`?
GPR151 ag: 0; FBW7 activator: 0; MITF inh: 9; TEAD-YAP inh: -3

Results for CCOC(=O)C1=C(C)OC(N)=C(C#N)C12C(=O)N(CC(N)=O)c1ccccc12 (stereo not drawn) ?
GPR151 ag: 0; FBW7 activator: 0; MITF inh: -27; TEAD-YAP inh: -2

Results for C[C@@H]1O[C@@H](O[C@H]2C[C@@H](O)[C@]3(CO)[C@H]4[C@H](O)C[C@]5(C)[C@@H](C6=CC(=O)OC6)CC[C@]5(O)[C@@H]4CC[C@]3(O)C2)[C@H](O)[C@H](O)[C@H]1O ?
GPR151 ag: 5.7*!; FBW7 activator: 0; MITF inh: 7; TEAD-YAP inh: 103*; GPR151 confirm: 3; GPR119 ag: 128*

What do the screens show for `COc1ccc(CN2CCN(C(C)C)C(CCO)C2)c(F)c1` (stereo not drawn)?
GPR151 ag: 0; FBW7 activator: 0; MITF inh: 3; TEAD-YAP inh: -3
